# In PubChem BioAssay:
# The source made the active and inactive calls.
# How the values were obtained:
# [1] = E. coli DRC41 culture turbidity changes, primary screen, E. coli filamentation inducer project, strain DRC41, OD650, 48 h (AID 1152);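 note: E. coli MC1000 strain DRC41 lacking acrAB efflux pump and sulA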; settings: E. coli DRC41 (acrAB sulA), higher = more signal, called active from +8 up or from −8 down
# [2] = small-molecule binders of probe aLefty1, primary screen, biochemical, small-molecule microarray, 635/667 nm fluorescence (AID 1153); settings: higher = more signal;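 note: score merges spot fluorescence with signal-to-noise ratio from the scanned slide images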
# [3] = PSAC antagonists in infected red cells, primary screen, cell-based, P. falciparum Indochina, OD700, 1 h (AID 1154); settings: P. falciparum Indochina infected RBC osmotic lysis, higher = more signal, called active from +8 up or from −8 down
# [4] = PSAC antagonists in infected red cells, primary screen, cell-based, P. falciparum Indochina, OD700, 2 h (AID 1155);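 note: lysis reports solute entry through the parasite surface anion channel PSAC; channel blockers reduce lysis of infected cells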; settings: P. falciparum Indochina infected erythrocytes, osmotic lysis OD700; higher = more signal, called active from +8 up or from −8 down
# [5] = osmotic lysis modulators in infected erythrocytes, primary screen, PSAC antagonist project, cell-based, P. falciparum Indochina, OD700, 3 h (AID 1156); settings: higher = more signal, called active from +8 up or from −8 down
# [6] = PSAC antagonists in infected red cells, primary screen, cell-based, P. falciparum Indochina, OD700, 18 h (AID 1157); settings: P. falciparum Indochina infected erythrocytes, osmotic lysis OD700, 18 h; higher = more signal, called active from +8 up or from −8 down
# [7] = modulators of S6 phosphorylation in cells, primary screen, cell-based, A549, cytoblot, luminescence, serum-stimulated (AID 1158); settings: A549 phospho-S6 cytoblot, 5 h, higher = more signal;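 note: serum-stimulated A549 lung adenocarcinoma cells; signal is phosphorylated S6 detected by cytoblot immunostaining with HRP secondary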
# [8] = target: NADPH oxidase 2 (Homo sapiens) (UniProt P04839); assay: NOX2-dependent H2O2 signal modulators, primary screen, NOX inhibitor project, cell-based, HEK293-NOX2, PMA-stimulated, Amplex Red fluorescence (AID 1159); settings: 45 min, higher = more signal, called active from +8 up or from −8 down; note: test concentration not given here
# [9] = target: NADPH oxidase 4 (Homo sapiens) (UniProt Q9NPH5); assay: NOX4-dependent H2O2 signal modulators, primary screen, NOX inhibitor project, cell-based, HEK293-NOX4, tetracycline-induced, Amplex Red fluorescence (AID 1160); settings: 45 min, higher = more signal, called active from +8 up or from −8 down
# [10] = target: NADPH oxidase 5 (Homo sapiens) (UniProt Q96PH1); assay: NOX5-dependent H2O2 signal modulators, primary screen, NOX inhibitor project, cell-based, HEK293-NOX5, Amplex Red fluorescence (AID 1161); settings: HEK293-NOX5, ionomycin, 45 min, higher = more signal
# [11] = A549 cell viability effects, profiling panel, calcein-AM fluorescence, 48 h, basal (AID 1162); settings: higher = more signal; note: test concentration not given here
# [12] = adipocyte viability effects, profiling panel, cell-based, 3T3-L1 adipocytes, calcein-AM fluorescence, 48 h, basal (AID 1163); settings: 3T3-L1 adipocytes viability, higher = more signal; note: test concentration not given here
# [13] = HepG2 cell viability effects, profiling panel, calcein-AM fluorescence, 48 h, basal (AID 1164); settings: higher = more signal; note: test concentration not given here
# [14] = MM1S cell viability effects, profiling panel, calcein-AM fluorescence, 48 h, basal (AID 1165); settings: higher = more signal;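 note: viability of MM1S multiple myeloma cells under basal unstimulated conditions; test concentration not given here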
# [15] = basal RPMI8226 viability, no added stimulus, profiling panel, cell-based, calcein-AM fluorescence, 48 h, PK04 Diversity Set (AID 1166); settings: RPMI8226 myeloma viability, higher = more signal;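 note: cells grown under basal conditions without added stimulus; test concentration not given here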
# [16] = basal HepG2 mitochondrial membrane potential changes, profiling panel, cell-based, JC-1 fluorescence, 24 h, 100 nL compound (AID 1167); settings: higher = more signal; note: test concentration not given here
# [17] = basal 3T3-L1 adipocyte mitochondrial potential changes, profiling panel, cell-based, JC-1 fluorescence, 3T3-L1 adipocytes, 24 h, 100 nL compound (AID 1168); settings: JC-1 mitochondrial fluorescence, higher = more signal, called active from +8 up or from −8 down; note: test concentration not given here
# [18] = basal RPMI8226 mitochondrial membrane potential changes, profiling panel, cell-based, JC-1 fluorescence, 24 h, 100 nL compound (AID 1169); settings: RPMI8226 myeloma, JC-1 mitochondrial potential fluorescence, higher = more signal; note: test concentration not given here
# [19] = basal MM1S mitochondrial membrane potential changes, profiling panel, cell-based, JC-1 fluorescence, 24 h, 100 nL compound (AID 1170); settings: higher = more signal; note: test concentration not given here
# [20] = A549 lung cancer cell viability effects, profiling panel, resazurin fluorescence, 24 h, PK04 Diversity Set (AID 1171); settings: higher = more signal, called active from +8 up or from −8 down; note: test concentration not given here
# Sequence of NADPH oxidase 5 (Homo sapiens) (Q96PH1 whole entry, looked up): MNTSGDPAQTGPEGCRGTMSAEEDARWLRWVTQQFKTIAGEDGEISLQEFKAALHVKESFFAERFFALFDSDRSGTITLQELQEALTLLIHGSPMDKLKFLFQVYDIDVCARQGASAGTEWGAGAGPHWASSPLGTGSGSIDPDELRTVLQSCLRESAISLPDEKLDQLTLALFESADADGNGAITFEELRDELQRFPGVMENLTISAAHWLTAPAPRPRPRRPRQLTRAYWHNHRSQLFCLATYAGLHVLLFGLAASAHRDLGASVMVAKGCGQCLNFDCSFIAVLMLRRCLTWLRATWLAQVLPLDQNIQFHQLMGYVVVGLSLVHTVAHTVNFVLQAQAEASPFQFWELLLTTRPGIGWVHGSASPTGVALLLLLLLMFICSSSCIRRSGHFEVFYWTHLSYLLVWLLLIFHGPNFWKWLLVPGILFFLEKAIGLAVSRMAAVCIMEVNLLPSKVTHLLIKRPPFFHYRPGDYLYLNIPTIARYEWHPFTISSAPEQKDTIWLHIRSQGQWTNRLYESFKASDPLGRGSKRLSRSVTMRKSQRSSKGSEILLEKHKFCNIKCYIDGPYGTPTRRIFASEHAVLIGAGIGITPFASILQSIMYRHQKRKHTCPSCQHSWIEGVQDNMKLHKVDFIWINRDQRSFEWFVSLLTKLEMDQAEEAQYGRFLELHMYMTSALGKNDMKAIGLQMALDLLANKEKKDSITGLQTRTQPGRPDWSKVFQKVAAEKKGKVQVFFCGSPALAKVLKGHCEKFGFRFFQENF
# Sequence of NADPH oxidase 4 (Homo sapiens) (Q9NPH5 whole entry, looked up): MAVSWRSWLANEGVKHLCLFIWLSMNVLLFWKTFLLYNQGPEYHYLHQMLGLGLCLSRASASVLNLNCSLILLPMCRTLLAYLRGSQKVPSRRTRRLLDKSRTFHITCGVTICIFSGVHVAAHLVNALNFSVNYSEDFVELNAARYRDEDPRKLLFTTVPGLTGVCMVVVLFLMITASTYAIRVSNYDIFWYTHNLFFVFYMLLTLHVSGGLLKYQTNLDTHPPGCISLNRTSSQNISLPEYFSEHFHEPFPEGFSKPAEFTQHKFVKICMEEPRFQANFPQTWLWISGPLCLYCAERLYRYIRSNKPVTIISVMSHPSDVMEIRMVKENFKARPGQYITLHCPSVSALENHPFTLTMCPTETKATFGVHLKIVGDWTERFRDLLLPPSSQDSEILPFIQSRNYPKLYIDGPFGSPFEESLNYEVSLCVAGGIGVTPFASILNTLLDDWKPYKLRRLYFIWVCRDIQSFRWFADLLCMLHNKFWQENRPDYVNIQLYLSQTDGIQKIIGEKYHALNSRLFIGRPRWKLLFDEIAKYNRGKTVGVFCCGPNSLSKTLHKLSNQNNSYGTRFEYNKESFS
# Sequence of NADPH oxidase 2 (Homo sapiens) (P04839 whole entry, looked up): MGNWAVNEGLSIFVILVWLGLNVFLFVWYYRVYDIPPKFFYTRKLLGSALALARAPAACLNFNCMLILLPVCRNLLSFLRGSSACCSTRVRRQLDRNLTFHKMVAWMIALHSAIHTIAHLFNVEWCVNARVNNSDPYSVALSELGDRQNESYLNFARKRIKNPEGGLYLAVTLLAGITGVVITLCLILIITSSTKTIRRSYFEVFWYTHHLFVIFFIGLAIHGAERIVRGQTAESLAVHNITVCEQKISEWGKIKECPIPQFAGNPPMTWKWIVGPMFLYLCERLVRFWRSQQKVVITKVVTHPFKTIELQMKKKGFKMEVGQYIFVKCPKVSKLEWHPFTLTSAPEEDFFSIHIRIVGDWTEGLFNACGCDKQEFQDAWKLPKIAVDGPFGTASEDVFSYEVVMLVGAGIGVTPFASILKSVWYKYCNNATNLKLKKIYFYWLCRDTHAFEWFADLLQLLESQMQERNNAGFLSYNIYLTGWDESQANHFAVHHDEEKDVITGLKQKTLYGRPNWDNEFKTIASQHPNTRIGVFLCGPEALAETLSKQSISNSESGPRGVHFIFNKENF
SMILES,z-score [1],composite z-score [2],z-score [3],z-score [4],z-score [5],z-score [6],z-score [7],z-score [8],z-score [9],z-score [10],z-score [11],z-score [12],z-score [13],z-score [14],z-score [15],z-score [16],z-score [17],z-score [18],z-score [19],z-score [20]
Cc1cc(C)c(-c2cc([C@H](C)ON=C[C@@H](C)[C@H](OCc3ccccc3)C(C)C)on2)c(C)c1,-0.3 (inactive),-0.0501,0.859 (inactive),0.541 (inactive),-0.831 (inactive),0.195 (inactive),-0.408,-0.467 (inactive),-0.299 (inactive),-0.45,0.66,-0.0328,0.163,0.682,-0.234,3.57,-0.508 (inactive),-0.149,-0.143,-0.0597 (inactive)
COC(=O)CC=C1c2ccccc2[C@H](OC)[C@H]1C,0.101 (inactive),-0.326,0.0311 (inactive),0.269 (inactive),-0.0239 (inactive),-0.0463 (inactive),-0.882,0.457 (inactive),0.644 (inactive),0.199,0.16,-0.116,-0.379,-0.458,-1.22,-0.8,-0.272 (inactive),0.539,-0.707,-0.397 (inactive)
COC(=O)CC=C[C@@H](C)[C@@H](C=NOC(C)CN1CCCc2nc(C)c(C)cc21)NS(=O)(=O)c1ccc(C)cc1 (stereo not given in full),0.364 (inactive),0.119,2.52 (inactive),0.584 (inactive),0.201 (inactive),0.49 (inactive),-0.929,-0.134 (inactive),0.283 (inactive),-0.736,0.969,-0.176,0.0666,-1.08,-0.427,-0.486,-0.774 (inactive),0.462,-0.534,-0.726 (inactive)
CC(CCN1CCCCc2nc(C)c(C)cc21)=NOC[C@@H](O)[C@H]1O[C@@H]2OC(C)(C)O[C@@H]2[C@H]1O,-1.25 (inactive),-0.265,0.422 (inactive),0.726 (inactive),0.637 (inactive),0.244 (inactive),-0.67,0.0801 (inactive),0.413 (inactive),-0.216,-0.638,-0.566,-1.33,-0.22,-0.177,-0.536,-1.31 (inactive),-0.0542,-0.477,0.0214 (inactive)
C[C@@H]1C=CCC(=O)OC[C@H](C)C(=O)N[C@@H](Cc2ccccc2)C(=O)OC1,-0.596 (inactive),-0.0287,0.296 (inactive),-0.506 (inactive),-0.307 (inactive),-1.2 (inactive),0.826,-0.348 (inactive),-0.928 (inactive),-0.396,-0.88,2.49,0.499,-0.295,-0.371,0.662,0.55 (inactive),0.803,0.382,0.168 (inactive)
CC(=O)OC[C@H]1O[C@@H](ON=C(C)C)[C@H](OC(C)=O)[C@@H](OC(C)=O)[C@@H]1OC(C)=O,-1.83 (inactive),0.145,0.421 (inactive),1.12 (inactive),0.638 (inactive),0.539 (inactive),0.152,1.27 (inactive),0.378 (inactive),-0.611,-0.132,0.0138,-0.179,-0.0646,-0.43,-0.0132,-0.763 (inactive),0.93,0.35,-0.0264 (inactive)
CCOC(=O)[C@H](Cc1ccccc1)NC(=O)CCC1CC(OC(=O)NCc2cccc3ccccc23)CC2(CCCC(COC(=O)NCCOc3ccccc3)O2)O1 (stereo not given in full),-1.98 (inactive),-0.0094,-0.623 (inactive),-0.824 (inactive),0.48 (inactive),-1.33 (inactive),1.01,0.0124 (inactive),0.762 (inactive),1.06,0.128,0.0331,-0.175,0.992,-0.634,0.161,0.0327 (inactive),0.113,-0.883,0.0235 (inactive)
C=CC[C@@H]1C=C[C@H](ON=C(C)CCN2CCCCc3nc(C)c(C)cc32)[C@@H](CO)O1,-0.813 (inactive),-0.0547,1.07 (inactive),0.547 (inactive),0.325 (inactive),0.392 (inactive),-0.53,-0.953 (inactive),-0.352 (inactive),-0.424,0.275,-0.7,-0.389,0.475,-0.332,-0.874,-1.84 (inactive),-0.174,-0.514,-0.421 (inactive)
CCOC(=O)[C@H](Cc1ccccc1)NC(=O)CCC1CC(OC(=O)NCc2ccc3c(c2)OCO3)CC2(CCCC(COC(=O)NCCc3ccc(Cl)cc3)O2)O1 (stereo not given in full),-0.393 (inactive),-0.281,1.44 (inactive),-0.0302 (inactive),-0.249 (inactive),-0.741 (inactive),1.51,-0.194 (inactive),0.396 (inactive),1.63,1.81,0.71,0.622,-0.845,-0.167,0.783,0.361 (inactive),-0.162,-1.27,-0.455 (inactive)
C=CCOCC1CN2[C@@H](CC[C@@H](C)[C@@H]2c2ccc(Br)cc2)C(=O)O1 (stereo not given in full),0.298 (inactive),-0.147,0.517 (inactive),0.456 (inactive),-1.14 (inactive),0.247 (inactive),-0.665,0.286 (inactive),-0.604 (inactive),-2.74,0.124,0.312,0.289,-0.268,-0.0306,0.506,-0.809 (inactive),-0.207,0.672,0.743 (inactive)
CC(C)CON=C1C[C@@H](O)[C@@H](O)[C@@H]2[C@@H]3C(=O)N([C@@H](C)c4ccccc4)C(=O)[C@@H]3CC[C@@H]12,-0.196 (inactive),-0.0155,0.694 (inactive),0.63 (inactive),0.181 (inactive),0.281 (inactive),-0.691,-1.96 (inactive),0.799 (inactive),-0.519,-0.398,-0.63,-0.829,-0.79,0.336,-0.889,-0.72 (inactive),0.638,-0.389,0.0092 (inactive)
O=C(NN=C1C[C@@H](O)[C@@H](O)[C@@H]2[C@@H]3C(=O)N(c4ccc(F)cc4F)C(=O)[C@@H]3CC[C@H]12)OCc1ccccc1,0.342 (inactive),0.207,10.1 (active),1.29 (inactive),0.497 (inactive),0.6 (inactive),-0.262,0.317 (inactive),1.33 (inactive),0.866,-0.299,-0.198,-1.39,-0.46,0.707,0.344,0.533 (inactive),0.0563,-0.741,1.88 (inactive)
C[C@H]1CC[C@@H](C(=O)O)N[C@@H]1c1ccc(C#Cc2ccccc2)cc1,-0.553 (inactive),-0.101,0.0311 (inactive),-0.0838 (inactive),0.26 (inactive),-0.267 (inactive),-0.895,-0.217 (inactive),1.11 (inactive),1.93,-2.1,0.196,-2.28,-3.57,-3.49,-3.46,-0.272 (inactive),-0.92,-1.59,-0.522 (inactive)
Cc1cc2c(nc1C)CCCCN2CC(O)CN1CCCc2nc(-c3ccc(Br)cc3)ccc21 (stereo not given),0.453 (inactive),0.345,4.88 (inactive),0.0477 (inactive),0.0577 (inactive),0.148 (inactive),0.75,1.88 (inactive),0.175 (inactive),0.616,1.54,-0.829,1.62,0.322,-0.697,-0.814,-0.16 (inactive),0.357,-0.536,-0.379 (inactive)
COc1ccc(COC(=O)NN=C2C[C@@H](O)[C@@H](O)[C@@H]3[C@@H]4C(=O)N(C5CCCCC5)C(=O)[C@@H]4CC[C@@H]23)cc1,-0.83 (inactive),0.94,6.59 (inactive),1.25 (inactive),0.101 (inactive),0.622 (inactive),-0.185,-0.623 (inactive),-0.069 (inactive),0.391,0.0391,1.11,0.494,0.419,0.3,-0.0284,-0.297 (inactive),-0.375,-0.269,-0.533 (inactive)
COc1cccc([C@H]2Oc3ccc(OC)cc3C(=NOCC[C@@H]3C=C[C@H](OC(C)=O)[C@@H](COC(C)=O)O3)[C@@H]2O)c1,-1.05 (inactive),-0.18,1.16 (inactive),0.236 (inactive),-0.125 (inactive),0.416 (inactive),-1.04,0.511 (inactive),1.03 (inactive),-0.14,-0.34,-0.542,-0.744,0.445,-1.19,-1.28,-1.16 (inactive),-0.209,-1.04,-0.945 (inactive)
COc1ccc(OC[C@H]2CN3[C@@H](CC[C@@H](C)[C@@H]3c3ccc(Br)cc3)C(=O)O2)cc1,-0.228 (inactive),0.0861,2.04 (inactive),1.25 (inactive),0.345 (inactive),0.343 (inactive),0.936,-0.783 (inactive),-1.61 (inactive),-0.392,-0.0668,0.0118,-0.227,0.829,-1.2,-0.057,-0.187 (inactive),0.979,0.381,-0.914 (inactive)
COC(=O)[C@@H]1CC[C@H](C)[C@@H](c2ccc(Br)cc2)N1C[C@H](O)CN=[N+]=[N-],-0.972 (inactive),0.181,1.04 (inactive),0.852 (inactive),0.48 (inactive),0.541 (inactive),0.928,-0.855 (inactive),-1.08 (inactive),-0.0951,0.128,0.878,-0.671,0.572,-0.878,-0.0153,-0.416 (inactive),-0.443,0.75,-0.624 (inactive)
